Reference: PubChem BioAssay (NCATS)
Inconclusive results are not listed. Entries that show only a call come without a potency. Activity calls are given as the source filed them. Calls follow the shape of the dose curve; as a rule, active = well fitted inhibition curve with a large enough effect; inconclusive = small, poorly fitted or top-dose-only effect; inactive = flat fitted curve, though single readings scatter. Where a SMILES comes first, the peptide text is derived from it. [ ]: non-standard residue; d: D form. ξ: configuration not given here. ξLac(3-iPr) = CC(C)CC(O)C(=O)O; NMeV = CN[CH](C(=O)O)C(C)C; βAla = NCCC(=O)O

Target: Calcium and integrin-binding protein 1 (Homo sapiens) (UniProt Q99828)
Experiment: Primary qHTS for Identification of Calcium Integrin Binding Protein 1 (CIB1) Competitor (AID 1508620); also: top concentration of the series differs between compounds
Conditions: CIB1-GST / FITC-alphaIIb peptide fluorescence polarization; series mostly up to 114 µM
Outline: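 Fluorescence polarization competition: GST-tagged CIB1 (1 uM final) preincubated with compound 15 min at room temperature, then FITC-labelled alphaIIb peptide (100 nM final) added. After 15 min at room temperature, polarization read at Ex 480/Em 540.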

Calcium and integrin-binding protein 1 (Homo sapiens), sequence (Q99828 whole entry, looked up): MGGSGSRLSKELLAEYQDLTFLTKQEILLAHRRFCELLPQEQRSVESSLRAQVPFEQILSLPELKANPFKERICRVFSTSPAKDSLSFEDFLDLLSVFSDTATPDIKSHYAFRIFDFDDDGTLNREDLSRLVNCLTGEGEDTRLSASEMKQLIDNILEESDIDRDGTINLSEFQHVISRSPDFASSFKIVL

Compound	Potency
c1ccc(N2CCN(CCc3nn[nH]n3)CC2)cc1	inactive
CC1=C(C(=O)O[C@@H]2O[C@H](COC3OCC(O)C(O)C3O)[C@@H](O)[C@H](O)[C@H]2O)C(C)(C)CCC1 (stereo partly drawn)	inactive
CCc1ccc(Cc2ccc3c(c2)[C@]2(OC3)O[C@H](CO)[C@@H](O)[C@H](O)[C@H]2O)cc1	inactive
COc1cccc2cc3c(c(O[C@@H]4O[C@H](CO[C@@H]5O[C@H](CO)[C@@H](O)[C@H](O)[C@H]5O)[C@@H](O)[C@H](O)[C@H]4O)c12)C(C)OC3=O (stereo partly drawn)	inactive
CC[C@H]1OC(=O)[C@](C)(F)C(=O)[C@H](C)[C@@H](O[C@@H]2O[C@H](C)C[C@H](N(C)C)[C@H]2O)[C@](C)(OC)C[C@@H](C)C(=O)[C@@H](C)[C@H]2N(CCCCn3cc(-c4cccc(N)c4)nn3)C(=O)O[C@]12C	inactive
Cc1cc(OCc2nnc(SC3CCCC3)n2-c2cccnc2)ccc1-c1ccc(S(C)(=O)=O)cc1	inactive
CC1CCC2(C(=O)O)CCC3(C)C(=CCC4C5(C)CCC(O)C(C)(CO)C5CCC43C)C2C1(C)O (stereo not drawn)	inactive
Cc1ccccc1NC(=O)Nc1ccc(CC(=O)N(C)[C@@H](CC(C)C)C(=O)NCC[C@H](NC(=O)[C@@H]2CCCN2S(=O)(=O)c2cc(Cl)cc(Cl)c2)C(=O)O)cc1	inactive
CO[C@H]1C[C@@H]2CC[C@@H](C)[C@@](O)(O2)C(=O)C(=O)N2CCCC[C@H]2C(=O)O[C@H]([C@H](C)C[C@@H]2CC[C@H](n3cnnn3)[C@H](OC)C2)CC(=O)[C@H](C)/C=C(\C)[C@@H](O)[C@@H](OC)C(=O)[C@H](C)C[C@H](C)/C=C/C=C/C=C/1C	inactive
CC1OC(OC2C(O)C(OC3CCC4(C)C(CCC5(C)C4CC=C4C6CC(C)(COC7OC(CO)C(O)C(O)C7O)CC(O)C6(C)CCC45C)C3(C)C)OC(C(=O)O)C2O)C(O)C(O)C1OC1OCC(O)C(O)C1O (stereo not drawn)	inactive
COC1C(CO)OC(n2cnc3c(=O)[nH]cnc32)C1O (stereo not drawn)	inactive
C=CC(=O)Nc1cc(Nc2ncc(Cl)c(-c3c[nH]c4ccccc34)n2)c(OC)cc1N(C)CCN(C)C	inactive
CC(=O)NCC(=O)N1C2CCC1c1cc(Nc3ncc(C(F)(F)F)c(NC4CCC4)n3)ccc12 (stereo not drawn)	inactive
CC/C=C\[C@H](O)[C@H](O)C1=C(C)C(=O)[C@]2(O1)C(=O)N[C@@](OC)(C(=O)c1ccccc1)[C@@H]2O	inactive
CCCn1c(=O)c2[nH]c(-c3ccc(OCC(=O)O)cc3)nc2n(CCC)c1=O	inactive
Nc1nc(Nc2ccc(S(N)(=O)=O)cc2)n(C(=S)Nc2c(F)cccc2F)n1	inactive
COC1C(=O)CCC2(CO2)C1(O)C1(C)OC1CC=C(C)C (stereo not drawn)	inactive
CC(=O)OC[C@]12[C@H](OC(C)=O)C(=O)[C@@H]3[C@@H](OC(C)=O)[C@@]14O[C@@]3(C)COC(=O)c1cccnc1[C@@H](C)[C@H](C)C(=O)O[C@@H]([C@H](O)[C@@H]2OC(C)=O)[C@]4(C)O	inactive
CC(C)(C)Nc1nc2cc(Cl)c(Cl)cc2nc1S(C)(=O)=O	inactive
CC1(C)CC2C=C(C(=O)O)C3COC(=O)C(O)(CO)C23C1 (stereo not drawn)	inactive
Cc1c(NC(=O)c2cc(C(N)=O)nc3cc(F)ccc23)c(C(F)(F)F)nn1Cc1ccc(C#N)cc1	inactive
COC(=O)CC(O)C1OC(c2ccccc2)C(O)C1O (stereo not drawn)	inactive
C=C1C(=O)O[C@@H]2[C@H]1CCC(C)=C1CCC(=O)O[C@]12C	inactive
COc1cc(O)cc(C)c1C(=O)O[C@H]1[C@@H](OC(C)=O)[C@H](n2ccc(=O)[nH]c2=O)O[C@@H]1CO	inactive

Compound	Potency
CC(C)CC1NC(=O)C2CC3(O)c4ccccc4NC3N2C1=O (stereo not drawn)	inactive
CC(C)c1nnc(-c2ccc(-c3ccccc3)nc2)n1-c1cccc2nonc12	inactive
C/C=C1\[C@H](O[C@@H]2O[C@H](CO)[C@@H](O)[C@H](O)[C@H]2O)OC=C(C(=O)OC)[C@H]1CC(=O)OC[C@H]1O[C@@H](OCCc2ccc(O)cc2)[C@H](O)[C@@H](O)[C@@H]1O	inactive
Nc1nc(-n2cc(C(=O)O)c(=O)c3cc(F)c(N4CC(O)C4)c(Cl)c32)c(F)cc1F	inactive
C[C@H](NC(=O)CCc1nc2ccccc2c(=O)[nH]1)c1ccccc1	inactive
O=C(O)c1ccccc1NC(=O)N1CCC(c2ccccc2C(F)(F)F)CC1	inactive
C[C@@]12C[C@]3(O)O[C@H](O1)[C@]1(COC(=O)c4ccccc4)[C@H]3C[C@@]12O[C@@H]1O[C@H](CO)[C@@H](O)[C@H](O)[C@H]1O	inactive
c1cc(OCCCN2CCCCC2)ccc1CN1CCCCC1	inactive
CN(c1ccccc1CNc1nc(Nc2ccc3c(c2)CC(=O)N3)ncc1C(F)(F)F)S(C)(=O)=O	inactive
O=C(/C=C/c1ccc(O)cc1)OC1[C@H](O)CC(O)(C(=O)O)C[C@H]1O (stereo partly drawn)	inactive
CC1(C)CC[C@]2(C(=O)O)CC[C@]3(C)C(=CCC4[C@@]5(C)CC[C@H](O[C@@H]6O[C@H](C(=O)O)[C@@H](O[C@@H]7OC[C@@H](O)[C@H](O)[C@H]7O)[C@H](O)[C@H]6O)C(C)(C)C5CC[C@]43C)C2C1O (stereo partly drawn)	inactive
Cc1cnc(Nc2ccc(F)cc2Cl)nc1-c1c[nH]c(C(=O)NC(CO)c2cccc(Cl)c2)c1 (stereo not drawn)	inactive
O=C1NC2CCc3nc4ccccc4c(=O)n3C2=Nc2ccccc21 (stereo not drawn)	inactive
OC[C@H]1O[C@@H](Oc2cc(O)c3c(c2)O[C@@H](c2ccc(O)cc2)[C@H](O)C3)[C@H](O)[C@@H](O)[C@@H]1O	inactive
COc1cc2c(cc1O)CC[C@H]1[C@@H]2CC[C@]2(C)[C@H](O)CC[C@@H]12	inactive
CN=C(N)NCCCCC/C=C(/C)CC(C)C1OC(=O)C(C)C(O)/C=C/C(C)C(O)CC(O)C(C)C(O)CCC(C)C(O)CC2(O)OC(CC(OC(=O)CC(=O)O)CC(O)CC(O)C(C)C(O)/C(C)=C/CCC1C)CC(O)C2O (stereo not drawn)	inactive
Cc1nc(C)c(-c2ccc(C3CCC(CC(=O)O)CC3)cc2)nc1C(N)=O (stereo not drawn)	inactive
CC(C)c1cc2c(c(O)c1O)[C@@]13CCCC(C)(C)[C@@H]1[C@H](OC3=O)C2=O	inactive
CC1C(=O)CC2C3CCC(C(=O)O)C12CC3(C)CO (stereo not drawn)	inactive
C[C@@H]1O[C@@H](O[C@H]2[C@@H]3C=CO[C@@H](O[C@@H]4O[C@H](CO)[C@@H](O)[C@H](O)[C@H]4O)[C@@H]3[C@@]3(CO)O[C@@H]23)[C@H](OC(=O)/C=C/c2ccc(O)c(O)c2)[C@H](O)[C@H]1O	inactive
COc1c2c(c(C)c3c1C(=O)OC3)O[C@@]1(C)CCC3(C(C)(C)O)OC(=O)CC[C@]3(C)[C@H]1C2 (stereo partly drawn)	inactive
CC(=O)O[C@@H]1C[C@H](O)[C@@]23CO[C@H](O)[C@]1(C)C2C[C@@H](O)[C@]1(C)C3C(=O)[C@H](OC(C)=O)[C@@]2(C)[C@H](c3ccoc3)C[C@H]3O[C@]321 (stereo partly drawn)	inactive
CC(C)CC1OC(=O)C2CCCN2C(=O)CCNC(=O)C(Cc2ccccc2)NC(=O)C(C(C)C)N(C)C(=O)C(C(C)C)N(C)C1=O (stereo not drawn) (cyclo([ξLac(3-iPr)][NMeV][NMeV]F[βAla]P); configuration not given here)	inactive
COc1c2c(c(C)c3c1C(=O)OC3)OC1(C)CC(O)C34OC(OC)(OC3(C)C)C(O)CC4(C)C1C2 (stereo not drawn)	inactive
